# Most compounds without a hit are left out; they make up all but 1.5% or so of the library.
# Akt phos inh – HTS Assay for Inhibitors of Akt Phophorylation: Primary Screen; Neuro2A IGF-stimulated pAkt S473 HTRF, 20 min; active compounds read low; activity change, % for hits at 50 µM; 360,000 compounds, 0.32% hits; AID 651550, 2012; in the data active = activity change below about -80%; inconclusive = mostly about -51% to -80%; note: % is set by controls: 0 for no effect and ±100 for the full control effect
#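 Neuro2A cells in DMEM with 0.5% FBS, overnight at 37 deg C, given compound at single 50 µM final, then IGF (6 nM final) for 20 min at 37 deg C. Lysed; phospho-Akt Ser473 by HTRF after 24 h, 665/615 ratio.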
# PINK1 modulator – A Quantitative High throughput Screen to Identify Chemical Modulators of PINK1 Expression; Potency, µM (highest dose often 76.6 µM), without a hit: top-dose activation (PINK1 increase), usual class: activators; 410,000 compounds, 0.2% hits; AID 624263, 2012; PINK1 immunofluorescence, high-content cytometry, 24 h; active = well fitted activation curve with a large enough effect; inconclusive = small, poorly fitted or top-dose-only effect; cell line not stated here; note: potency is the fitted concentration of half-maximal effect; % of control where 0% means no effect; nearly all actives have a fitted effect of over 65% in size
#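 PINK1 protein level read as immunofluorescence by microplate cytometer in a fixed, stained stable cell line after 24 h exposure to five compound concentrations, with CCCP as control.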
# BRCA1 expr act – qHTS Assay to Identify Small Molecule Activators of BRCA1 Expression; MCF7-BRCA1-FFLuc reporter, luminescence, 48 h; response scale: scaled: vehicle 0%, 10 µM genistein 100%; AID 624202, 2012; Potency, µM (top dose mostly 46.1 µM), for the others: at the top dose activation, most hits filed as activators; 380,000 compounds, 1.1% hits; note: potency is the fitted concentration of half-maximal effect; nearly all actives have a fitted effect of over 80% in size
#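 MCF7-BRCA1-FFLuc, 2000 cells/well; 2 h attach, 37 °C/5% CO2; compound 48 h; luciferase substrate 15 min; luminescence end-point. Norm. to genistein 10 microM max activation and DMSO; concentration-response curves fitted.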
# TCR act – Activators of T cell receptors: qHTS campaign; primary human leukocytes, anti-CD3, IL-2 HTRF, 48 h; Potency, µM (doses to about 9.22 µM), for inactives: top-dose activation of IL-2 secretion, actives largely listed as activators; 330,000 tested, under 10 active; AID 504894, 2011; note: % of control where 0% means no effect
#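 IL-2 produced over 48 hr by a-CD3 bead-stimulated primary human leukocytes exposed to compounds was detected with a homogeneous time-resolved FRET immunoassay, 665nm acceptor signal after 320nm excitation.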
# An asterisk follows results filed as active; i = inactive; u = inconclusive; x = no result given; [ ] = dose if it differs, or a comment. Unless noted, calls come from the whole dose curve; as a rule, active = well fitted curve in the direction sought with a large enough effect; inconclusive = small, poorly fitted or top-dose-only effect, or another doubt; inactive = no such curve, though single readings can be large; an effect the other way counts as inactive or inconclusive.
SMILES,Akt phos inh,PINK1 modulator,BRCA1 expr act,TCR act
Cc1ccc(Nc2nc(CSc3nnnn3-c3ccccc3)cs2)cc1,i,4%,-32%,1%
CCCn1c(NC(=O)c2ccc(F)cc2)nc2ccccc21,i,2%,-21%,-4%
Cc1cc(C)cc(OC(C)C(=O)Nc2nonc2-c2ccc(Br)cc2)c1 (centres undefined),x,16µM*,x,x
Cc1ccc(NC(=O)Cc2ccc(-c3ccccc3)cc2)nc1,i,1%,-3%,1%
COc1cc2cncnc2cc1OCCCCC(N)=O,x,0%,12%,x
COCc1nnc(NC(=O)COc2ccc3c(c2)OCO3)s1,i,0%,5%,1%
O=C(COc1ccc(Cl)cc1Br)NC(=O)NC1CCCC1,i,3%,13µM*,-6%
Clc1ccc(Sc2cnc3ccccc3n2)cc1,u,2%,u,-10%
CCCn1nnc(NC(=O)c2cccnc2Cl)n1,i,-3%,-6%,-1%[46.1 µM]
COc1ccccc1NC(=O)Nc1ccc(N2CCOCC2)cc1,i,0%,7.1µM*,1%
COc1ccc2c(CN(C)c3ccccc3)cc(=O)oc2c1,i,2%,-15%,8%
COc1ccccc1CNCC(=O)Nc1ccc(N2CCOCC2)cc1,i,8%,-1%,1%[46.1 µM]
Fc1ccc(-c2nc(Nc3ccc(F)c(Cl)c3)nc3c2COc2ccccc2-3)cc1,x,-1%,x,x
O=C(c1ccc2snnc2c1)N1CCSCC1,-108%*,1%,3%,-3%
Cc1ccc2oc(-c3ccc(NC(=O)COc4ccccc4)cc3O)nc2c1,x,5%,59%,x
C=CCOc1ccc(CNn2cn[nH]c2=S)cc1OC,i,x,4%,2%
O=C(Nc1cc(C(F)(F)F)ccc1-n1cncn1)c1ccc(Cl)cc1,-91%*,-1%,1%,5%
O=C(NC1=NCCS1)c1ccc(C(F)(F)F)cc1,i,5%,4µM*,-8%
O=C(/C=C/c1ccc(F)cc1)NCC1Cc2cccc(-c3ncccn3)c2O1 (centres undefined),x,1%,x,x
c1ccc2c(c1)NC1(CCCCC1)n1c-2nc2ccccc21,x,-5%[38.3 µM],u,2%
COc1ccc(NC(=O)c2coc(C)c2)cc1,i,0%,5.6µM*,3%
O=C(Nc1ccc2oc(-c3cccc4ccccc34)nc2c1)c1ncn[nH]1,i,28%,2.2µM*,-2%
COCCn1c(C)cc(C(=O)COC(=O)c2ccc3ncsc3c2)c1C,i,-1%,11µM*,-1%
CCc1cc(C(=O)/C=C/c2cc3c(cc2C)OCCO3)c(O)cc1O,x,1%,8%,x
COc1ccccc1/C=N\NC(=O)c1ccc(COc2ccc(C)c(C)c2)o1,i,10%,5.6µM*,1%
SMILES,Akt phos inh,PINK1 modulator,BRCA1 expr act,TCR act
O=C(CCn1cncn1)NCC1Cc2cc(-c3ccsc3)cc(Cl)c2O1 (centres undefined),x,-1%,x,x
COc1ccc(/C=C2\SC(=S)N(CCCCCC(=O)Nc3cc(C)on3)C2=O)cc1OC,i,14µM*,-19%,0%
COc1cc(/C=N/NC(=O)c2ccncc2)ccc1OC(=O)c1ccc([N+](=O)[O-])cc1,-107%*,1%,-17%,-4%
CN(C)c1ccc(/C=C2\CCc3ccccc32)cc1,x,-1%,u,x
COc1ccc(N2C(=O)CC(Cc3ccccc3)C2=O)cc1 (centres undefined),-89%*,0%,15%,-2%
COc1ccc2c(c1)CCc1c(C(=O)N3CCCc4ccccc43)noc1-2,x,-5%[38.3 µM],12%,-4%
S=C(Nc1ccc2c(c1)OCO2)N1CCN(Cc2ccco2)CC1,i,2%,3.5µM*,1%
O=C(Nc1nc(-c2cccc(Br)c2)cs1)Oc1ccccc1,i,x,u,-3%
COC(=O)c1cc(CNC(=O)c2cccc(N(C)C)c2)cc(NC(=O)c2ccccc2Cl)c1,x,-1%,x,x
O=C1Nc2ccccc2Oc2cc([N+](=O)[O-])cc(Oc3ccccc3)c21,i,15%,-75%,-9%
OCC1OC(n2nnc3ccccc32)C(O)C(O)C1O (centres undefined),-92%*,3%,3%,-2%
COCCn1c(C)cc(C(=O)COC(=O)c2cccnc2SC)c1C,i,4%,8.9µM*,-10%
COc1ccccc1C1CN(Cc2cccnc2)Cc2ccccc2O1 (centres undefined),x,1%,x,x
Cc1ccc(-n2cc(C(=O)c3cc(Cl)ccc3O)cc(C#N)c2=O)cc1,i,18µM*,-52%,1%[46.1 µM]
COc1ccc(N2C(=O)CC(N3CCN(c4ccccc4)CC3)C2=O)cc1 (centres undefined),i,5%,2%,-2%
O=C(COc1ccc2c(c1)CCC2)N1CCc2ccccc21,i,u,10µM*,x
O=C(c1cccnc1)C1CCCN(Cc2ccc3c(c2)CN(C(=O)c2cn4ccccc4n2)CCO3)C1 (centres undefined),x,0%,x,x
COc1ccc(/C=C2\SC(=S)N(CCCC(=O)Nc3cc(C)on3)C2=O)cc1OC,i,10µM*,-19%,4%
O=C(NCCc1ccccc1)c1n[nH]c2ccccc12,i,-1%,3.2µM*,1%
O=C(COc1ccc(Cl)cc1Cl)NC(=O)NC1CCCC1,i,13%,4µM*,7%
CN1CCCC1CCNc1ccc2oc3ccccc3c(=O)c2c1 (centres undefined),i,11%,1.3µM*,-94%
O=C(NCCc1ccc(Cl)cc1)C1CCC(=O)N1C1CCCC1 (centres undefined),i,x,-2%,-2%
Cc1cc(-c2ccnc(-n3ncc(C(=O)NCCc4cccnc4)c3C)n2)c(C)s1,x,1%,x,x
Cc1ccc(C(=O)c2cc3ccccc3o2)cc1C,i,7%,11µM*,0%
Cc1ccc(C(=O)Nn2cnc3ccccc3c2=O)cc1C,i,2%,8.9µM*,3%
SMILES,Akt phos inh,PINK1 modulator,BRCA1 expr act,TCR act
O=C(Cn1cc(C(=O)C2CC2)c2ccccc21)NCc1ccccc1,i,3%,13µM*,-3%[46.1 µM]
COc1ccc(-c2nn(-c3ccccc3)cc2N)cc1,i,1%,3.2µM*,3%
OCc1nc2ccccc2[nH]1,x,0%,7%,x
Cc1cc(C(=O)COC(=O)c2ccc(O)cc2)c(C)n1-c1ccccc1F,i,-1%,-3%,2%
N#Cc1c(SCC(N)=O)nc(-c2ccccc2)c2c1CCCC2,-111%*,-1%,-19%,-18%
Cc1ccc(S(=O)(=O)/N=C(/Nc2ccc([N+](=O)[O-])cc2)c2ccccc2)cc1,i,9%,-10%,7%
C/C(=C\c1ccccc1)C(=O)Nc1nccs1,i,1%,3.2µM*,1%
Cc1cc(C)n(CC(=O)N2CCC(n3c(C(C)C)nc4cccnc43)CC2)n1,x,-1%,x,x
Cc1cc2oc(=O)cc(CN3CCN(Cc4ccccc4)CC3)c2cc1Cl,-111%*,2%,8%,3%
COCC(=O)Nc1cc(C(=O)N2CC3CCCC2C3)c2c(c1)nc(-c1ccncc1)n2C (centres undefined),x,2%,x,x
CN(C)c1nc2cc(Cl)ccc2cc1CN(Cc1ccc2c(c1)OCO2)C(=O)c1ccoc1,x,3%,x,x

# Compound activity from PubChem BioAssay.
